For some assays here: Potency and affinity values are given separately.
Columns and labels:
Set-up in all cases: scale not given: direction of the effect not stated beside the values
[1] = target: Protein translocase subunit SecA (Escherichia coli (strain K12)) (UniProt P10408); assay: Assay to Identify E. coli SecA ATPase Inhibitors; format: functional; details: 30 µM
[2] = target: T1, Ubiquitin-activating enzyme e1, putative (Leishmania donovani (strain BPK282A1)) (UniProt E9BSI1); assay: Leishmania donovani Ubiquitin Activating Enzyme (LdE1); format: functional; details: 30 µM
T1 sequence (whole entry): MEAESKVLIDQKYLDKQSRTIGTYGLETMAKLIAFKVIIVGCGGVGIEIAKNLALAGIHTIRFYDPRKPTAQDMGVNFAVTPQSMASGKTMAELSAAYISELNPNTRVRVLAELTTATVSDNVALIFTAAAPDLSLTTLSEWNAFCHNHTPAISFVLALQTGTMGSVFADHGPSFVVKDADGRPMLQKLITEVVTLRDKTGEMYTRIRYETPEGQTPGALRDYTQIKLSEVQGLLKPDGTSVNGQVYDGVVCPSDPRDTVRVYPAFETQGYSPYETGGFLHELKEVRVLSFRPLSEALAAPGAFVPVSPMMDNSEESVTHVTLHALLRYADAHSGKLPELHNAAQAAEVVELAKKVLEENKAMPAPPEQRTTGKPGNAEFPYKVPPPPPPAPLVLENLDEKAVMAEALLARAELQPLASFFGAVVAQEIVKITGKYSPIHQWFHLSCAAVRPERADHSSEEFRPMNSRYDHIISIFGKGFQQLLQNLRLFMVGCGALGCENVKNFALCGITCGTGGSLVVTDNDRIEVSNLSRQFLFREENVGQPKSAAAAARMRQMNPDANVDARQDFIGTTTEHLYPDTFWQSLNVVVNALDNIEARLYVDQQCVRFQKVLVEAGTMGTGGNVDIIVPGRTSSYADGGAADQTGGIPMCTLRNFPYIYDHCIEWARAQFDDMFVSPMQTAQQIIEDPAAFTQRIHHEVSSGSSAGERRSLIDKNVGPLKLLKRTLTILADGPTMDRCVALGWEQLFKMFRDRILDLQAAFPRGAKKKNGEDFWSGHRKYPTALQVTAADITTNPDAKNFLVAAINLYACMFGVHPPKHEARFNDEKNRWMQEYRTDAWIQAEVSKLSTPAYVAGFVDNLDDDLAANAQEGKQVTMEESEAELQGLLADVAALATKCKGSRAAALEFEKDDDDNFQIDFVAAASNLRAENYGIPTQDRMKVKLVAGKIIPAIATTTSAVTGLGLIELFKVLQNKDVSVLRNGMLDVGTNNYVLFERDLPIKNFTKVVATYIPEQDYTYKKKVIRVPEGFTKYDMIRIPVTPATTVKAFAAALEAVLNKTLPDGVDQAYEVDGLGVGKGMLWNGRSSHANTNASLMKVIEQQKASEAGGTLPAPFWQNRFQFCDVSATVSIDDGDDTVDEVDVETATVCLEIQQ

[3] = target: AMP-activated protein kinase, AMPK (Homo sapiens) (UniProt P54646+O43741+P54619+Q9UGJ0+Q9Y478+Q13131+Q9UGI9); assay: AMP-dependent Kinase enzyme assay. An in vitro enzyme assay that detects ADP turnover that is directly proportional to AMPK activity. This uses naive AMPK that is activated during the assay with MK-8722; format: functional; details: 30 µM
[4] = target: Sialic acid-binding Ig-like lectin 9 (Homo sapiens) (UniProt Q9Y336); assay: Hs-Siglec9 ALPHAscreen SOP 20170721; details: 10 µM
Sialic acid-binding Ig-like lectin 9 (Homo sapiens), sequence (Q9Y336 whole entry): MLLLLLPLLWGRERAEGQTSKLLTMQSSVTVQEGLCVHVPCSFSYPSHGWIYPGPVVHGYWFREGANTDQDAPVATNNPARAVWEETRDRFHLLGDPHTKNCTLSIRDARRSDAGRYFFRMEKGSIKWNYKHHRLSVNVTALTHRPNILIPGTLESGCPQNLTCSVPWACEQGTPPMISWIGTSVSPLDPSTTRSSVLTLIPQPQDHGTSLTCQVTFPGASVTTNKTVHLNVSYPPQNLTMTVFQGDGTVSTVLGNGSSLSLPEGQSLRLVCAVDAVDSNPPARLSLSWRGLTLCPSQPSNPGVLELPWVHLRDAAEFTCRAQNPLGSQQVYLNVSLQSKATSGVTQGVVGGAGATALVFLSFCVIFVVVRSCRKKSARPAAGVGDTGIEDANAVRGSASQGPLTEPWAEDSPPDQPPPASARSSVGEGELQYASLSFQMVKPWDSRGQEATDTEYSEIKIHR

Trypanosoma cruzi = assay: Trypanosoma cruzi phosphomannomutase and mannose-1-phosphate guanylyltransferase assay; format: functional; details: 10 µM
[5] = target: T2, Arginase-2, mitochondrial (Homo sapiens) (UniProt P78540); assay: in vitro enzyme assay to detect the production of urea directly proportional to the activity of Arginase II; format: functional; details: 33.3 µM; note: in the data most compounds retested in dose-response had high values
T2 sequence (whole entry): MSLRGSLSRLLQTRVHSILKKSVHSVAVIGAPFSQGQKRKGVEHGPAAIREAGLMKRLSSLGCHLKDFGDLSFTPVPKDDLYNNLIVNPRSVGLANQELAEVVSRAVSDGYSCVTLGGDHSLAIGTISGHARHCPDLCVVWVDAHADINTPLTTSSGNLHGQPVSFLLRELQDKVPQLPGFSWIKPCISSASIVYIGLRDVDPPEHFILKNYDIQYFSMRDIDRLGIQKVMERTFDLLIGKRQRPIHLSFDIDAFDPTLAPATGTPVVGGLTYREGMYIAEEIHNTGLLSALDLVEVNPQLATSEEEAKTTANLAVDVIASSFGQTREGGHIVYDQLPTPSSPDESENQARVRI

[6] = target: T3, Proteasome subunit beta (Trypanosoma cruzi) (UniProt O96673); assay: Trypanosoma cruzi proteasome chymotrypsin-like activity (TcProtChymo) assay.; note: in the data most compounds retested in dose-response had high values; format: functional; details: 9.37 µM
T3 sequence (whole entry): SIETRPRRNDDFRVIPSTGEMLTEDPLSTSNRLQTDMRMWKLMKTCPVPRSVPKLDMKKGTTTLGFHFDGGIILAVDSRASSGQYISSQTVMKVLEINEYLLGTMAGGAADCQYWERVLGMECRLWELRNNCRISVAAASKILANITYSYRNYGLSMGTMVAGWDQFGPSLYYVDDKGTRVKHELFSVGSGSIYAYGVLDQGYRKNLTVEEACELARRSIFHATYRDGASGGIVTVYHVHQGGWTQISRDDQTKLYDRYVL

Homo sapiens = species on record: Homo sapiens; assay: To identify inhibition of the IFN signalling (Jak-Stat) pathway via expression of an eGFP reporter gene under the control of an IFN-stimulated response element (ISRE) containing MxA promoter.; format: functional; details: 30 µM
[7] = target: T4, Tyrosyl-tRNA synthetase, putative (Trypanosoma cruzi (strain CL Brener)) (UniProt Q4DSP6); assay: Trypanosoma cruzi tyrosyl tRNA synthetase (TcYRS) _High Tyrosine SOP; format: functional; details: 30 µM; note: in the data most compounds retested in dose-response had high values
T4 sequence (whole entry): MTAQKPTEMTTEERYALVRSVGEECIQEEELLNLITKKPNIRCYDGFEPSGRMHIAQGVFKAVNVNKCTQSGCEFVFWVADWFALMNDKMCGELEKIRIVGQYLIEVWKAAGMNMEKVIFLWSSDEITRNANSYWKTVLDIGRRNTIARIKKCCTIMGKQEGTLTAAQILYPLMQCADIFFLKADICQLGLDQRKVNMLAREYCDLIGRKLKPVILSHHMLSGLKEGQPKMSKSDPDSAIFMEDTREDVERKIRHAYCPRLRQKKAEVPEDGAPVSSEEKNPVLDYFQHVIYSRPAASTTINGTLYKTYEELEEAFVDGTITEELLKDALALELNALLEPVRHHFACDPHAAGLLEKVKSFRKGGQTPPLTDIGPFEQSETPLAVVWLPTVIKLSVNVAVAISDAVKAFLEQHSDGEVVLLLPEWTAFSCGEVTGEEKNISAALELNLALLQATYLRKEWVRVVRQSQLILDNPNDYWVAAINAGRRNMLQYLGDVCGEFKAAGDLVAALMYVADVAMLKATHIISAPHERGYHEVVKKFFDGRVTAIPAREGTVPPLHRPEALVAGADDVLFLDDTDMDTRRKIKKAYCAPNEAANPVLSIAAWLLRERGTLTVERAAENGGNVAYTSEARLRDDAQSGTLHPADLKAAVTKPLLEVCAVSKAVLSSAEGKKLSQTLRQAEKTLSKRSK

[8] = target: T4, Tyrosyl-tRNA synthetase, putative (Trypanosoma cruzi (strain CL Brener)); assay: Trypanosoma cruzi tyrosyl tRNA synthetase (TcYRS) SOP; format: functional; details: 30 µM
[9] = target: Chromo domain-containing protein 1 (Saccharomyces cerevisiae (strain ATCC 204508 / S288c) (Baker's yeast)) (UniProt P32657); assay: ScCHD-1 Enzyme Inhibition Assay; format: functional; details: 30 µM; note: in the data most compounds retested in dose-response had high values
Chromo domain-containing protein 1 (Saccharomyces cerevisiae (strain ATCC 204508 / S288c) (Baker's yeast)), sequence (P32657 whole entry, the tested form may be a part): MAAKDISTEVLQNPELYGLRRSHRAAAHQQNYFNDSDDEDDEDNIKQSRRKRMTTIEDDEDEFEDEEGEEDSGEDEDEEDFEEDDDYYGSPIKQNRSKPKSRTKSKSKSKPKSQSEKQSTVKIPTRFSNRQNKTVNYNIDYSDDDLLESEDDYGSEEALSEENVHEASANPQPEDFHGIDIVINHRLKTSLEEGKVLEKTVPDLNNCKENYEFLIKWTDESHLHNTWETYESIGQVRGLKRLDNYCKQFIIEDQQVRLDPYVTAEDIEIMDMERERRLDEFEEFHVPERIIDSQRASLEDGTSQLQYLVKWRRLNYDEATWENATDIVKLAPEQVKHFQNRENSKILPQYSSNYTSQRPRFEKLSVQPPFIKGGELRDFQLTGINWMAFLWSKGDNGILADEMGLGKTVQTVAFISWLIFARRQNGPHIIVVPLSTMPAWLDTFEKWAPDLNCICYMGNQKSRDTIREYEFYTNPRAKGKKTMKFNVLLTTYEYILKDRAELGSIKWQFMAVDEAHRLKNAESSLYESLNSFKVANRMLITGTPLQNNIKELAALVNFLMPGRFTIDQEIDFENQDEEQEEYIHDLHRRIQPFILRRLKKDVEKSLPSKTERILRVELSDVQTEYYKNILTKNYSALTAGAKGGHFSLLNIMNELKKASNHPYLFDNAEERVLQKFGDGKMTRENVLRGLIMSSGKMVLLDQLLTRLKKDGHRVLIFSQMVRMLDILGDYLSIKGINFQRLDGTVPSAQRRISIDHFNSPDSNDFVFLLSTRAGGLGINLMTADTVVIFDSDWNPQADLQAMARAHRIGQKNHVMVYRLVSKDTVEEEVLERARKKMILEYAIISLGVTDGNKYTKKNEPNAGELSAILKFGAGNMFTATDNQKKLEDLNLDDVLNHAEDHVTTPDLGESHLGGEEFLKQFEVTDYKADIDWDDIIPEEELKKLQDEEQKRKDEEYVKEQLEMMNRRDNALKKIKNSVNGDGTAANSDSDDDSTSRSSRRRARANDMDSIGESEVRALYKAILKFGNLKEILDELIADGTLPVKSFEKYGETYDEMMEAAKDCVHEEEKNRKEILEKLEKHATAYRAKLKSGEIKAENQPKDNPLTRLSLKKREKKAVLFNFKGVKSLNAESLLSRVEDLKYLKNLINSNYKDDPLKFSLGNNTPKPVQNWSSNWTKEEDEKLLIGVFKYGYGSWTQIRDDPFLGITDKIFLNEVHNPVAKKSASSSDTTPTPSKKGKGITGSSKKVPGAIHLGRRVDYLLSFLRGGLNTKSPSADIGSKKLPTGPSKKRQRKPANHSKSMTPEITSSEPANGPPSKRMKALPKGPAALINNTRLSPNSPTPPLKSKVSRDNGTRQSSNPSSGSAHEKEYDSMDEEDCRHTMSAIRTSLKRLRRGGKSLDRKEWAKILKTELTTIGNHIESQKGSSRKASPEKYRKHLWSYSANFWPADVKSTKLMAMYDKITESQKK

Protein translocase subunit SecA (Escherichia coli (strain K12)), sequence (P10408 whole entry): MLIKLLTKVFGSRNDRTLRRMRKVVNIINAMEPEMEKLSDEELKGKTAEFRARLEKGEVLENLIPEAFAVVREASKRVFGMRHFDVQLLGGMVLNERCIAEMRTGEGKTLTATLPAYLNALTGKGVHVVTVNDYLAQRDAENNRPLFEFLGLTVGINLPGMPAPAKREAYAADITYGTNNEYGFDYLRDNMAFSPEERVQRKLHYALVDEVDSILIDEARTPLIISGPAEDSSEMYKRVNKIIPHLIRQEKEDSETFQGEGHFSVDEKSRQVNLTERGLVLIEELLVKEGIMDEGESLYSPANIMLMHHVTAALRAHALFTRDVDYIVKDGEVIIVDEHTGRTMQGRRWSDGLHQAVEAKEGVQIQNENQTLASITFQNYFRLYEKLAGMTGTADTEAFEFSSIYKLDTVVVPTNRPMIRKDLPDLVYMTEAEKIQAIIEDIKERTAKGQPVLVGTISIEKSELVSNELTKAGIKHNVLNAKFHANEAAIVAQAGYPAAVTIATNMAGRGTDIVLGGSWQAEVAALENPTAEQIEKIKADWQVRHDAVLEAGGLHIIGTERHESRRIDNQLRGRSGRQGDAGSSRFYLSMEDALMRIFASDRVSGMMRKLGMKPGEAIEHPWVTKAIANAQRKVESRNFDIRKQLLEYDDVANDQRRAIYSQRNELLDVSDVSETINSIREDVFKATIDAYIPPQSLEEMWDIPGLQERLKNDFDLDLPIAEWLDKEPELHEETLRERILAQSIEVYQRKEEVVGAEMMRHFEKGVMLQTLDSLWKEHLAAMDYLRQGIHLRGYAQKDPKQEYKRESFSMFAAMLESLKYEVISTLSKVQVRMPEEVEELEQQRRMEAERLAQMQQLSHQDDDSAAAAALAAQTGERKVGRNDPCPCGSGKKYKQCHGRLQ

Compound	Percent Effect [1]	Percent Effect [2]	Percent Effect [3]	Percent Effect [4]	Percent Effect (Trypanosoma cruzi)	Percent Effect [5]	Percent Effect [6]	Percent Effect (Homo sapiens)	Percent Effect [7]	Percent Effect [8]	Percent Effect [9]
CC(O)CN1CCN(C(=O)c2cc3ccccc3c(=O)[nH]2)CC1 (configuration not stated)	-0.781%	-5.26%	5.31%	-2.11%	-3.41%	-10.7%	13.1%	-6.84%	0%	2.6%	12.2%
Cc1ccc(C)c(NC(=O)c2n[nH]c(-n3cnnc3)n2)c1	-1.59%	6.67%	0.649%	8.26%	2.75%	-2.64%	9.24%	18.5%	6.35%	10.3%	-4%
CCCc1nc(CN2CCCC(Cn3cncn3)C2)no1 (configuration not stated)	-6.43%	-1.27%	0.957%	-0.585%	0.718%	0.215%	2.06%	4.36%	5.21%	15.2%	-25.2%
CN1N=C(C(=O)Nc2cc(F)ccc2OCC2CCCO2)CCC1=O (configuration not stated)	-1.5%	-5.2%	12%	2.24%	7.3%	-6.41%	6.25%	-6.34%	1.94%	2.44%	-8.4%
c1ccc(-c2nc(CN3CCCC3Cn3cncn3)cs2)cc1 (configuration not stated)	-2.21%	-17.7%	-1.4%	4.03%	3.68%	-2.28%	1.39%	-16.9%	4.43%	3.8%	25.8%
CCCNCC1(O)CCCN(Cc2cccc(C)c2)C1=O (configuration not stated)	-3.44%	0%	3.08%	-2.93%	1.57%	-1.82%	-2.66%	-21.7%	3.23%	5%	-1.9%
CCOCCC(=O)Nc1cccc(Oc2ccccn2)c1	-5.45%	0%	-0.587%	2.14%	0.487%	2.37%	0.288%	-0.792%	0%	-5.2%	6.72%
O=C(NCCn1ccnc1)c1cccc(F)c1	-1.92%	18.4%	-6.48%	-8.53%	-4.39%	0.36%	9.56%	-11.5%	5.42%	13.6%	-6.88%
CN(C)CC1CN(c2ncnc3[nH]ccc23)CCO1 (configuration not stated)	-5.15%	16.5%	22%	2.27%	0.103%	-1.94%	13.9%	28.5%	7.29%	15.2%	-33%
CCN1CC(C(=O)N(C)Cc2ccon2)CC1=O (configuration not stated)	-8.65%	0%	-1.95%	-7.7%	-2.44%	-2.73%	7.47%	13.7%	-1.07%	-1.24%	-3.83%
Cc1cnn(CC2CCCN2C(=O)c2cnc3n[nH]c(C)c3c2)c1 (configuration not stated)	-6.55%	16.5%	0.256%	-4.46%	2.36%	0.645%	7.55%	2.33%	3.12%	20.2%	-32.5%
CCc1noc(C(C)N2CCN(Cc3noc(C)n3)CC2)n1 (configuration not stated)	1.26%	21.1%	-0.566%	-7.24%	1.32%	-4.21%	19.6%	15.5%	6.37%	17.1%	-7.65%
O=C([C@H]1CCCO1)N1CCc2ncnc(NC3CC3)c2CC1	1.86%	0%	-0.252%	-2.06%	-5.47%	5%	12.4%	3.34%	9.9%	13.4%	-4.91%
COc1ccc(CN2CCCC(Cn3nc(C)nc3C)C2)cc1F (configuration not stated)	-2.67%	-3.8%	7.97%	-1.91%	5.64%	-1.94%	0%	5.94%	-2.08%	2.53%	4.68%
Cc1cccc(CN2C[C@@H]3CN(C(=O)c4ccsc4)C[C@@H]3C2=O)c1	-2.06%	7.79%	5.77%	6.12%	-3.25%	0%	13%	18.7%	3.23%	8.64%	0.397%
CS(=O)(=O)N1CCC(C(=O)NC(Cc2ccsc2)c2nccs2)CC1 (configuration not stated)	-5.37%	9.46%	6.1%	-1.37%	-3.36%	-1.16%	2.65%	12.9%	0%	11.7%	2.8%
NS(=O)(=O)CCNC(=O)c1nnn(-c2ccccc2)c1C1CC1	0.0352%	2.7%	0.144%	-1.59%	-8.4%	2.92%	12.1%	1.92%	4.95%	6.1%	-4.86%
O=C1CC(c2ccccc2)C2(CCN(CC3CC3)CC2)N1 (configuration not stated)	-1.75%	10.7%	3.12%	-1.87%	5.02%	-55%	9.23%	0.446%	5.21%	20%	-5.25%
COc1ccc2c(c1)CN(Cc1nc3c(cnn3C)c(=O)[nH]1)CC2	-1.51%	15.2%	-8.08%	0.541%	0.85%	2.66%	7.45%	8.47%	4.43%	21.5%	-7.47%
CC(C)(C)c1nnc(CN2CCCC(c3cc(C(N)=O)[nH]n3)C2)o1 (configuration not stated)	-6.11%	10.8%	-2.58%	-2.88%	-7.08%	-10%	3.78%	9%	-2.46%	-1.24%	-5.5%
CCc1nc(NCCCn2cccn2)c2c(n1)c(C)nn2C	-3.56%	20%	-0.746%	2.66%	0.197%	-0.528%	17.6%	8.9%	6.35%	12.8%	-12.1%
Cc1cc(C)c(CNC(=O)N2CCN(c3ncccn3)CC2)c(=O)[nH]1	-6.02%	7.89%	-4.85%	6.02%	5.08%	3.45%	16.5%	2.72%	3.43%	7.32%	-10.9%
